The values below come from PubChem BioAssay AID1456 (Vanderbilt High Throughput Screening Facility, 2008).

Each structure is given as a SMILES string. Among all 190,000 compounds or so, about 4,100 (2.2%) were called active. Shown is part of a subset that was picked to be rich in actives. Values without a mark were called inactive.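 The calls were made as follows: active = thallium flux slope and its plate-corrected score both differing from the plate sample mean at a set confidence after two filtering rounds, in either direction; inactive = the rest.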

Solute carrier family 12 member 5 (Homo sapiens), sequence (Q9H2X9 whole entry, looked up): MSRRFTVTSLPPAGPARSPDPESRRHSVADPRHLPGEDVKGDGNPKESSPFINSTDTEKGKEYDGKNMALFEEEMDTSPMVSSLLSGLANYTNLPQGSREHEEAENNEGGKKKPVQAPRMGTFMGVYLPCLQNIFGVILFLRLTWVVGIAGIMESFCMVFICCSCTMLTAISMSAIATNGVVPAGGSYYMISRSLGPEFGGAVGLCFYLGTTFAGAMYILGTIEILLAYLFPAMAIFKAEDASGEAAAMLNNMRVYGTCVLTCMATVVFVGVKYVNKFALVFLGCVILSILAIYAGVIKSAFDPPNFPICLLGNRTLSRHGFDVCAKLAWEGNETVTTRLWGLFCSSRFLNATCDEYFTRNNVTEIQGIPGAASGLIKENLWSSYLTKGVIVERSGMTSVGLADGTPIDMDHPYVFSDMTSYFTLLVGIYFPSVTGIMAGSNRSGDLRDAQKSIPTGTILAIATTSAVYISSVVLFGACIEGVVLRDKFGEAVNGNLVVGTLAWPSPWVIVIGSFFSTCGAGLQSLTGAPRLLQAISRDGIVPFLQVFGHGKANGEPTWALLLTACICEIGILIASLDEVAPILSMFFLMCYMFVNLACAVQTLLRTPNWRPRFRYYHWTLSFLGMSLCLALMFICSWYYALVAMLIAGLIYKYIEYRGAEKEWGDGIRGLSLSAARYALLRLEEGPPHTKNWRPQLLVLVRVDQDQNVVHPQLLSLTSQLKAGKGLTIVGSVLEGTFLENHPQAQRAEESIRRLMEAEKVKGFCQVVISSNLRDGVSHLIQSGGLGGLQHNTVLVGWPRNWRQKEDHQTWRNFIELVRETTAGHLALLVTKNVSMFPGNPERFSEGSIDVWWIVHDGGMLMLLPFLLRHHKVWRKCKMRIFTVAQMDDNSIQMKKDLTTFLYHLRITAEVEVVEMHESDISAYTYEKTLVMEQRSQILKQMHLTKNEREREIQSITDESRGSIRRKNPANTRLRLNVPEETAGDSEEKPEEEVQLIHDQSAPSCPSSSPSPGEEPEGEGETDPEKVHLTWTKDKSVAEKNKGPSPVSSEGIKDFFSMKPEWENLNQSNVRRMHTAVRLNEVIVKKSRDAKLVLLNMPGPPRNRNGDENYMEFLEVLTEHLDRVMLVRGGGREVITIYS

The test concerns the target Solute carrier family 12 member 5 (Homo sapiens) (UniProt Q9H2X9). Kind of test: KCC2 cotransporter modulators, thallium flux, primary screen, cell-based, HEK293 KCC2, FluoZin-2 fluorescence, MLSMR (AID 1456).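 Also: slope of fluorescence scaled to starting intensity during 10 to 20 s after thallium.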 The settings on record: KCC2 cells, thallium flux FluoZin-2 fluorescence; at 10 µM.
In the case of `S=c1[nH]nc(-c2cc(-c3ccsc3)n[nH]2)n1-c1ccccc1`, the B-score of Tl+ flux slope (higher = more flux/activation; lower = inhibition) was -0.815.

For `Cc1cc(C)c(C)c(S(=O)(=O)N[C@@H](C)C(=O)OC(C)C(=O)NC(N)=O)c1C` (stereo partly drawn), the B-score of Tl+ flux slope (higher = more flux/activation; lower = inhibition) was -0.78.

Consider `Cc1cc(C)nc(Nc2n[nH]c(-c3ccccc3N)n2)n1`, for which the B-score of Tl+ flux slope (higher = more flux/activation; lower = inhibition) was 0.274.

On to `O=C(Nc1ccn(Cc2ccc(F)cc2)n1)c1ccncc1`, for which the B-score of Tl+ flux slope (higher = more flux/activation; lower = inhibition) is -1.12.

With `Cc1cc(OCCCN2CCN(Cc3ccccc3)CC2)ccc1[N+](=O)[O-]`, the B-score of Tl+ flux slope (higher = more flux/activation; lower = inhibition) was -0.489.

For the molecule `c1cncc(-c2nnc3n2C2(CCCCC2)Cc2ccccc2-3)c1`, the B-score of Tl+ flux slope (higher = more flux/activation; lower = inhibition) is 4.46 (active).

In the case of `CCOCC(=O)Nc1ncc(S(=O)(=O)c2ccc([N+](=O)[O-])cc2)s1`, the B-score of Tl+ flux slope (higher = more flux/activation; lower = inhibition) was -0.205.

Turning to `Cc1ccc(C(=O)NNC2=Nc3cc([N+](=O)[O-])ccc3OC2)cc1`, the B-score of Tl+ flux slope (higher = more flux/activation; lower = inhibition) is 0.865.

With `COc1ccc(N2C(=O)CNC2=S)cc1`, the B-score of Tl+ flux slope (higher = more flux/activation; lower = inhibition) was 0.069.

As to `Cc1cc(C(=O)CSc2nc(N)cc(=O)[nH]2)c(C)n1Cc1ccco1`, the B-score of Tl+ flux slope (higher = more flux/activation; lower = inhibition) is -0.287.

Regarding `Cc1nnc(SCC(=O)N2CCc3ccccc3C2)s1`, the B-score of Tl+ flux slope (higher = more flux/activation; lower = inhibition) is 0.173.

Consider `CCn1c(SCC(=O)Nc2sc(C)c(C)c2C#N)nnc1C1CC1`, for which the B-score of Tl+ flux slope (higher = more flux/activation; lower = inhibition) was 0.253.

As to `COC(=O)CSc1nc(C2CC2)nc2ccccc12`, the B-score of Tl+ flux slope (higher = more flux/activation; lower = inhibition) was -0.171.

On to `COc1ccc(CNC(=O)CCn2cccc2)cc1`, for which the B-score of Tl+ flux slope (higher = more flux/activation; lower = inhibition) was 7.58 (active).

Regarding `CCCC(=O)Nc1nnc(-c2ccccc2)o1`, the B-score of Tl+ flux slope (higher = more flux/activation; lower = inhibition) is 1.22.

As for `COc1cccc(CNC(=O)CCN2C(=S)NC(C)(C)CC2C)c1` (stereo not drawn), the B-score of Tl+ flux slope (higher = more flux/activation; lower = inhibition) was -1.19.

On to `O=C(Cc1csc(Nc2nc(=S)[nH]c3ccccc23)n1)NCCCN1CCN(c2cccc(Cl)c2)CC1`, for which the B-score of Tl+ flux slope (higher = more flux/activation; lower = inhibition) is 18.7 (active).

On to `CCCCN1Cc2c(nc3cc(-c4ccccc4)[nH]n3c2=O)C1=O`, for which the B-score of Tl+ flux slope (higher = more flux/activation; lower = inhibition) is -0.758.

For `CC[C@@H](C)[C@@H](C(=O)N1CCN(C(=O)OC(C)(C)C)CC1)n1cc(CCC(=O)O)nn1`, the B-score of Tl+ flux slope (higher = more flux/activation; lower = inhibition) is 3.74 (active).

For the molecule `CC(=O)OCCOCn1cnn2c(=O)c(Br)c(C)nc12`, the B-score of Tl+ flux slope (higher = more flux/activation; lower = inhibition) is 0.438.

With `COc1cc(/C=N/n2c(C)n[nH]c2=S)ccc1OCc1ccccc1`, the B-score of Tl+ flux slope (higher = more flux/activation; lower = inhibition) is 0.899.

For `O=C(CC(c1ccccc1)c1cc(Cl)ccc1O)NCCN1CCOCC1` (stereo not drawn), the B-score of Tl+ flux slope (higher = more flux/activation; lower = inhibition) is -0.0272.

As to `C=CCn1c(=S)[nH]c2nc3c(cc2c1=O)COC(C)(C)C3`, the B-score of Tl+ flux slope (higher = more flux/activation; lower = inhibition) was 3.61 (active).

As for `Cc1cccc(N(C)C(=O)c2cc3c(=O)[nH]c4ccc(C)cc4c3s2)c1`, the B-score of Tl+ flux slope (higher = more flux/activation; lower = inhibition) was 0.185.

Take `CCCCCCCC(=O)OC(CN1CCCCCC1)CN1CCCC1=O` (stereo not drawn): the B-score of Tl+ flux slope (higher = more flux/activation; lower = inhibition) is -0.767.

Take `c1ccc2c(c1)OCCOCCOCCO2`: the B-score of Tl+ flux slope (higher = more flux/activation; lower = inhibition) is -0.0153.

For `CC(C)c1nc(SCC(=O)NC(=O)NC(C)(C)C)n[nH]1`, the B-score of Tl+ flux slope (higher = more flux/activation; lower = inhibition) is -0.671.

Consider `CCCCNC(=O)c1ccc(-n2c(=S)[nH]c3ccccc3c2=O)cc1`, for which the B-score of Tl+ flux slope (higher = more flux/activation; lower = inhibition) was 1.81.

On to `Cc1nn(C)c(C(=O)NNC(=S)NC2CCCCC2)c1Cl`, for which the B-score of Tl+ flux slope (higher = more flux/activation; lower = inhibition) is -0.0757.

Take `O=C(CNC(=O)c1ccc(-c2ccccc2)cc1)OCc1ccc(Cl)cc1`: the B-score of Tl+ flux slope (higher = more flux/activation; lower = inhibition) was 0.889.

Turning to `COc1cc(OC)cc(C(=O)NC(=S)N2CCN(c3ccc(C(F)(F)F)cc3[N+](=O)[O-])CC2)c1`, the B-score of Tl+ flux slope (higher = more flux/activation; lower = inhibition) was 6.75 (active).

Take `CC(O)c1nc2c(c(=O)n(C)c(=O)n2C)n1C` (stereo not drawn): the B-score of Tl+ flux slope (higher = more flux/activation; lower = inhibition) is 0.852.

As to `O=C(NCC1CCCO1)c1ccccc1-c1nc(-c2ccccc2Cl)no1` (stereo not drawn), the B-score of Tl+ flux slope (higher = more flux/activation; lower = inhibition) is -1.09.

Regarding `CS(=O)(=O)c1ccc(Cl)c(NC(=O)Nc2ccccc2)c1`, the B-score of Tl+ flux slope (higher = more flux/activation; lower = inhibition) was -0.0556.

On to `O=C(COC(=O)c1cc([N+](=O)[O-])ccc1NCc1ccccc1)NC1CCCCC1`, for which the B-score of Tl+ flux slope (higher = more flux/activation; lower = inhibition) is -3.78 (active).

For the molecule `Cc1c(NC(=O)CN2C(=O)C(=O)N(Cc3ccccc3)C2=O)c(=O)n(-c2ccccc2)n1C`, the B-score of Tl+ flux slope (higher = more flux/activation; lower = inhibition) is 0.0462.

In the case of `CN(Cc1nc(-c2cnccn2)no1)Cc1n[nH]c2c1CCCCC2`, the B-score of Tl+ flux slope (higher = more flux/activation; lower = inhibition) was -2.53.

On to `COc1ccc(NC(=O)COC(=O)c2ccc(NS(=O)(=O)/C=C/c3ccccc3)cc2)cc1`, for which the B-score of Tl+ flux slope (higher = more flux/activation; lower = inhibition) is 4.56 (active).

Turning to `Cc1ccc(C)c2c1cc(C)c1nnc(SCC(=O)Nc3cccc(C(=O)O)c3)n12`, the B-score of Tl+ flux slope (higher = more flux/activation; lower = inhibition) was 4.23.

In the case of `O=C(NC(=S)N1CCN(Cc2ccccc2)CC1)c1ccccc1`, the B-score of Tl+ flux slope (higher = more flux/activation; lower = inhibition) was 26.6 (active).

On to `COc1ccc(/C=C/C(=O)c2ccc(OC)cc2O)cc1`, for which the B-score of Tl+ flux slope (higher = more flux/activation; lower = inhibition) was -1.21.

`CNC(=O)/C(=C\C=C\c1ccccc1)NC(=O)c1ccc([N+](=O)[O-])cc1`: the B-score of Tl+ flux slope (higher = more flux/activation; lower = inhibition) was -6.01 (active).

As to `Cc1nc(=O)c(-c2ccccc2)c(C)n1-c1ccc(Br)cc1`, the B-score of Tl+ flux slope (higher = more flux/activation; lower = inhibition) is -0.435.

With `Cc1cc(C(=O)NNC(=S)Nc2ccccc2C)cs1`, the B-score of Tl+ flux slope (higher = more flux/activation; lower = inhibition) was 4.58 (active).

Regarding `NS(=O)(=O)c1ccc(CNC(=O)c2cnccn2)cc1`, the B-score of Tl+ flux slope (higher = more flux/activation; lower = inhibition) was 1.11.

In the case of `CCC(C)[C@@H](C(=O)N1CCNCC1)n1cc(CCCCN)nn1` (stereo partly drawn), the B-score of Tl+ flux slope (higher = more flux/activation; lower = inhibition) was 0.0703.

In the case of `COc1ccc(-c2csc(NC3OC(=O)c4ccccc43)n2)cc1` (stereo not drawn), the B-score of Tl+ flux slope (higher = more flux/activation; lower = inhibition) is 0.605.

Turning to `COc1cccc(CC(=O)Nc2ccc(-c3csc(C)n3)cc2)c1`, the B-score of Tl+ flux slope (higher = more flux/activation; lower = inhibition) was -1.35.

`O=C(COC(=O)c1ccc(Oc2ccccc2)cc1)Nc1nnc(-c2ccccc2)o1`: the B-score of Tl+ flux slope (higher = more flux/activation; lower = inhibition) is 42.1 (active).

`Cc1ccc(S(=O)(=O)N(C)CC(=O)OCC(=O)Nc2ccccc2)cc1`: the B-score of Tl+ flux slope (higher = more flux/activation; lower = inhibition) was -1.25.

In the case of `COc1ccc(N2C(=O)c3ccccc3NC2c2ccc(OC)c(CN3CCOCC3)c2)cc1` (stereo not drawn), the B-score of Tl+ flux slope (higher = more flux/activation; lower = inhibition) was -0.152.

`O=C(NNC(=S)NC(=O)c1cn(-c2ccccc2)nc1-c1ccccc1)c1ccncc1`: the B-score of Tl+ flux slope (higher = more flux/activation; lower = inhibition) is 8.65 (active).

In the case of `O=C(Nc1nnc(-c2ccco2)o1)c1ccc(S(=O)(=O)N2CCOCC2)cc1`, the B-score of Tl+ flux slope (higher = more flux/activation; lower = inhibition) is -0.75.

With `Cc1ccc(N=Cc2c(O)cc(C)oc2=O)c(C)c1`, the B-score of Tl+ flux slope (higher = more flux/activation; lower = inhibition) is 1.91.

`CC(=O)c1ccc(S(=O)(=O)Nc2ccc(C(=O)NCC(c3ccccc3)N(C)C)cc2)cc1` (stereo not drawn): the B-score of Tl+ flux slope (higher = more flux/activation; lower = inhibition) was 0.133.

On to `CN(c1ccccc1)c1ccc(/C=c2\s/c(=C(/C#N)C(=O)C(C)(C)C)n(Cc3ccco3)c2=O)cc1`, for which the B-score of Tl+ flux slope (higher = more flux/activation; lower = inhibition) was 0.174.

Turning to `COC(=O)c1sccc1NC(=O)CC1C(=O)NCCN1C(=O)Nc1ccc(F)cc1F` (stereo not drawn), the B-score of Tl+ flux slope (higher = more flux/activation; lower = inhibition) is -0.52.

In the case of `Cc1ccc(NC(=O)/C(=C/c2ccc([N+](=O)[O-])cc2)NC(=O)c2ccccc2)cc1`, the B-score of Tl+ flux slope (higher = more flux/activation; lower = inhibition) is -1.36.

Consider `Cc1nc2cc(NC(=O)Nc3cccc(F)c3)ccc2n1C`, for which the B-score of Tl+ flux slope (higher = more flux/activation; lower = inhibition) was 0.703.

`Cc1cc(NC(=O)CN2CCCC(C)C2)n(-c2nc3ccccc3s2)n1` (stereo not drawn): the B-score of Tl+ flux slope (higher = more flux/activation; lower = inhibition) was 0.312.

For `CC1(C)Cc2ccccc2-c2nnc(-c3cccc(O)c3)n21`, the B-score of Tl+ flux slope (higher = more flux/activation; lower = inhibition) is -0.616.

With `CNC(=O)c1csc(Cc2c(Cl)sc3ccc(Cl)cc23)n1`, the B-score of Tl+ flux slope (higher = more flux/activation; lower = inhibition) is -0.799.

Regarding `CCOC(=O)CSc1nnc(CNc2nc(-c3ccccc3)cs2)n1C`, the B-score of Tl+ flux slope (higher = more flux/activation; lower = inhibition) was -1.31.
